NFkB transloc pot: enhances IL-1B driven NFkB nuclear translocation; HUVEC IL-1B NFkB p65 nuclear translocation imaging; activation, % at 2 µM; hit rate 0.3% among 94,000; AID 819;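 active = activation above 40%, about the mean plus 3 SD, also judged a hit on visual image review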;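 also: percent activation is computed from the nuclear over cytoplasmic p65 intensity ratio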
IL1B cytotox: HUVEC cytotoxicity counter-screen, IL-1B stimulated. cell count reduction, % at 2 µM. hit rate 0.41% among 94,000. HUVEC cell count loss, Hoechst imaging;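 active = cell count reduction more than 3 SD above the screen-wide mean, cut at about 70% in these data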
sEH inhibitor: inhibitors of human soluble epoxide hydrolase. recombinant human sEH enzymatic activity assay. inhibition, % at 2 µM. hit rate 0.34% among 91,000. AID 707; in the data active = inhibition above about 80%
Target sequence (P34913 whole entry, looked up): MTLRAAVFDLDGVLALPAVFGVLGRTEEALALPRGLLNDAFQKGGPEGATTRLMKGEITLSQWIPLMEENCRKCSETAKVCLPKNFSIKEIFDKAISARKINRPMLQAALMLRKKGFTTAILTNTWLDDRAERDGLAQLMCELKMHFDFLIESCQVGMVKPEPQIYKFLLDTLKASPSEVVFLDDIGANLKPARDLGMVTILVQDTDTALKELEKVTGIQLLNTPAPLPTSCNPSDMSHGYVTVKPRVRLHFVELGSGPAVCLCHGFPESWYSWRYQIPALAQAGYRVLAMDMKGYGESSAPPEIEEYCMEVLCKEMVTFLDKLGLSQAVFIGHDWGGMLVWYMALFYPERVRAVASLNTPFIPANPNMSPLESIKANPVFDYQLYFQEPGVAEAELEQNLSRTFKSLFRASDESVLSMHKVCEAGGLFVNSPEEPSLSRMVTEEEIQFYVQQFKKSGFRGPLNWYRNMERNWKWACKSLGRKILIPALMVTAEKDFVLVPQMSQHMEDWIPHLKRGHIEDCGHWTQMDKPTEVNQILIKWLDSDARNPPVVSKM
NFkB transloc inh: blocks IL-1B driven NFkB nuclear translocation in HUVEC cells; HUVEC IL-1B NFkB p65 nuclear translocation imaging; hit rate 0.43% among 94,000; inhibition, % at 2 µM;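 active = inhibition above about 30% together with a positive call from visual inspection of the well image, limit read from the data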;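 also: nuclear over cytoplasmic p65 intensity ratio measured by imaging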
sEH activator: increases human soluble epoxide hydrolase activity | P34913 | AID 717 | hit rate 0.04% among 91,000 | purified human sEH enzymatic activity, activator screen | activation, % at 2 µM; in the data active = activation above about 37%
Cav32 inh: inhibitors of human Cav3.2 T-type calcium channel; hit rate 4% among 100,000; B-score at 10 µM; O95180; Cav3.2-expressing cells, Fluo-4 calcium fluorescence FDSS; active compounds read low; AID 449739;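 active = single-dose well whose peak fluorescence ratio is a statistical outlier from its plate by either plate-standardised score or position-corrected B-score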
Of the large screens only hits and unclear results are named; the others gave an inactive call. Rows were chosen to be rich in hits. Some 4.6% of all compounds tested hit in one or more screens of this group.

CCCCCCOC(=O)C(C#N)c1nc2ccccc2nc1N1CCN(C)CC1 (centres undefined)	none
O=S(=O)(c1ccc(Oc2ccc(Cl)cc2)c(S(=O)(=O)N2CCCCC2)c1)N1CCCCC1	Cav32 inh -3.5
CCCCc1ccc(NS(=O)(=O)c2cccs2)cc1	Cav32 inh -5
CN(C)c1ccc(/C=C/C(=O)c2cccc(Br)c2)cc1	Cav32 inh -7.5
Cc1ccccc1NC(C)C(=O)N/N=C/c1ccccc1OCc1cccc(Br)c1 (centres undefined)	Cav32 inh -6.38
CC(C)[C@@H]1NC(=O)c2cc([N+](=O)[O-])cc(I)c2OCC[C@@H](C(N)=O)NC(=O)[C@H](CCC(=O)O)NC1=O	none (no result: NFkB transloc pot, IL1B cytotox, sEH inhibitor, NFkB transloc inh, sEH activator)
CC1CC(c2ccccc2)n2nc(NC(=O)c3ccco3)nc2N1 (centres undefined)	none
Cc1c(OCC(F)(F)F)ccnc1CSc1nc2ccccc2[nH]1	none
CCc1nc2scc(-c3cccs3)c2c(=O)o1	NFkB transloc inh 45
Cc1cc(NC(=O)Cn2c(C)nc3ccccc3c2=O)ccc1Br	none
COC(=O)c1ccccc1NC(=O)CSc1nc(NC(=O)c2ccccc2)c2c(C)c(C)oc2n1	Cav32 inh -4.94
CCC(=O)N1CCc2cc(Br)cc(S(=O)(=O)CCC(=O)NCc3ccco3)c21	none
CCN(CC)S(=O)(=O)c1cc(F)ccc1OC	IL1B cytotox 77
O=C(c1c(F)cccc1F)N1CCN(c2cccc(C(F)(F)F)c2)CC1	none (no result: NFkB transloc pot, IL1B cytotox, sEH inhibitor, NFkB transloc inh, sEH activator)
CC(C)OC(=O)c1cn(-c2ccccc2)nc1-c1ccco1	none
COc1ccc(Nc2nc(NCc3ccco3)nc(N/N=C/c3ccccc3)n2)cc1	Cav32 inh -7.56
CO/N=C(/CNC(=O)c1cccc(Cl)c1)c1ccc(Cl)cc1	none (no result: Cav32 inh)
COc1ccc(S(=O)(=O)N(C)CC(=O)Nc2ccc3c(c2)OCO3)cc1OC	IL1B cytotox 81
O=C(C1CCCN(S(=O)(=O)c2ccc(F)cc2)C1)N(Cc1cccs1)C1CC1 (centres undefined)	Cav32 inh -4.1 (no result: NFkB transloc pot, IL1B cytotox, sEH inhibitor, NFkB transloc inh, sEH activator)
COc1ccc(CNc2nc(NCc3ccc(OC)cc3)n(C(C)=O)n2)cc1	none
CCn1c(=NC(=O)CSC(C)=O)sc2cc(OC)ccc21	Cav32 inh -6.7
COc1ccc(N(C(=O)Cn2cnc3ccccc32)C(C(=O)NC2CCCCC2)c2ccccc2)cc1 (centres undefined)	Cav32 inh -3.5
CCOC(=O)/C=c1\s/c(=C\c2c(OC)ccc3ccccc23)c(=O)n1CC(=O)NCC1CCCO1 (centres undefined)	Cav32 inh -5.7
O=C(CN(c1ccc(Cl)cc1)S(=O)(=O)c1ccccc1)N/N=C/c1ccco1	Cav32 inh -6
CCc1ccc(NC(=O)CNC(=O)c2cn(-c3ccccc3OC)c(=O)c3ccccc23)cc1	Cav32 inh -4.15
Cc1ccc(C(CC(=O)NCc2ccco2)c2ccc(OC(C)C)cc2)cc1 (centres undefined)	Cav32 inh -5.1 (no result: NFkB transloc pot, IL1B cytotox, NFkB transloc inh)
Cc1ccc(SCC(=O)N2CC(C)OC(C)C2)cc1 (centres undefined)	none
CCCCCCOC(=O)C(C#N)c1nc2ccccc2nc1N1CCCCC1 (centres undefined)	Cav32 inh -5.3
CNC(=S)N1N=C(c2ccc(OC)cc2)CC1c1ccc(N(C)C)cc1 (centres undefined)	none
c1ccc(-c2nccc(-c3ccc(-n4cnc5ccccc54)cc3)n2)cc1	none (no result: Cav32 inh)
COc1ccc(F)cc1CN1CCN(c2cc(C)nc3c4c(C)cc(C)nc4nn23)CC1	Cav32 inh -7.8 (no result: NFkB transloc pot, IL1B cytotox, sEH inhibitor, NFkB transloc inh, sEH activator)
Cc1noc(C)c1COC(=O)c1cc(C)n(-c2ccccc2)c1C	Cav32 inh -4.9
Cc1ccc(SCCNC(=O)/C=C/c2ccccc2Cl)cc1	Cav32 inh -2.8
CCOC(=O)c1ccc(NC(=O)CCc2nc(-c3cccc(C)c3)no2)cc1	IL1B cytotox 87, NFkB transloc inh 99
CCCCN(C)C(=O)c1cn(CC)c2nc(C)ccc2c1=O	none
C/C(CCc1ccc2c(c1)OCO2)=N\N=C(/N)SC1CC(=O)N(c2ccc(Cl)cc2)C1=O (centres undefined)	Cav32 inh -4.1
Cc1ccc(N(CC(=O)N2CCc3ccccc32)C2=NC(=O)CS2)cc1	Cav32 inh -4.3
CCOC(=O)c1c(C)n(C)c2ccc(OCC(O)CN3CCC(C)CC3)cc12 (centres undefined)	Cav32 inh -5.3
COc1ccc(CCNC(=O)C2CCN(C(=O)NC3CCCCC3)CC2)cc1	NFkB transloc inh 39
COc1ccc(NC(=O)CN(C2CCCCC2)S(C)(=O)=O)cc1OC	none
COC(=O)CN(c1nc(C)cc(OC)n1)S(=O)(=O)c1ccc(C)cc1	none (no result: NFkB transloc pot, IL1B cytotox, sEH inhibitor, NFkB transloc inh, sEH activator)
CCc1ccc(NC(=S)Nc2cccc(OC)c2)cc1	none
O=C(CCCOc1ccccc1)N1CCN(c2ccccn2)CC1	none
CC(=O)Nn1cnc2c(c1=O)C1(CCCCC1)Cc1ccccc1-2	none
COc1ccccc1N1CCN(CC(O)c2ccc3cc[nH]c3c2)CC1 (centres undefined)	Cav32 inh -5.6
C=C1CCC(C)C(C)(CCC2=CCOC2=O)C/C=C\C=C/1C(=O)O (centres undefined)	Cav32 inh -3.9 (no result: NFkB transloc pot, IL1B cytotox, sEH inhibitor, NFkB transloc inh, sEH activator)
O=C(O)c1coc2ccccc12	NFkB transloc pot 57
Cc1cc(C)cc(NC(=O)C2CCCN(c3nc(C)cc(C)n3)C2)c1 (centres undefined)	none (no result: NFkB transloc pot, IL1B cytotox, sEH inhibitor, NFkB transloc inh, sEH activator)
CCN(C(=O)c1ccc(C(C)(C)C)cc1)c1nnc(Cn2nnc3ccccc32)s1	Cav32 inh -8.04
CCc1sc(N(C(=O)Cc2ccccc2)c2ccccc2)nc1-c1ccccc1	none
CC(C)(C)NCC(O)COc1c(F)cc(Br)cc1F (centres undefined)	none
O=C(COC(=O)C1(c2ccc(F)cc2)CCCC1)N1CCN(C(=O)c2ccco2)CC1	Cav32 inh -5.4
COc1ccc(NCc2nnc(SCC(=O)NCc3ccco3)n2-c2ccccc2OC)cc1	none
CCN1CC2=C(OC(N)=C(C#N)C2c2cccs2)/C(=C\c2cccs2)C1 (centres undefined)	Cav32 inh -3.5
O=S1(=O)CCC(NS(=O)(=O)c2cccc3cccnc23)C1 (centres undefined)	none
CCOC(=O)C(C)n1cnc2c(nnn2Cc2ccc(C)cc2)c1=O (centres undefined)	none
Fc1cccc2sc(Nc3nnc(-c4ccccc4)o3)nc12	Cav32 inh -5 (no result: sEH inhibitor, sEH activator)
CNC(=S)N(Cc1ccc2c(c1)OCO2)C1CC(=O)N(c2ccc(F)cc2)C1=O (centres undefined)	Cav32 inh -4
CCOc1ccc(NC(=O)c2oc3ccccc3c2NC(=O)CC)cc1	none (no result: sEH inhibitor, sEH activator, Cav32 inh)
CCOC(=O)C1C(=O)OC(C)(C)C1C(C)C(=O)c1ccc(OC)cc1 (centres undefined)	none
CCc1cc2c(-c3ccccc3)cc(=O)oc2c(CN2CCOCC2)c1O	Cav32 inh -8.7 (no result: sEH inhibitor, sEH activator)
CCNc1cccc2c1C(=O)N(C)C2=O	Cav32 inh -4.1 (no result: NFkB transloc pot, IL1B cytotox, sEH inhibitor, NFkB transloc inh, sEH activator)

Source: PubChem (several laboratories)
